According to ChEMBL document CHEMBL2218924, “A broad activity screen in support of a chemogenomic map for kinase signalling research and drug discovery” (Biochem J, 2013):

Legend:
[1] = biological target: T1, Ephrin type-A receptor 3 (Homo sapiens) (UniProt P29320); conditions: at 10 µM
T1 sequence (whole entry): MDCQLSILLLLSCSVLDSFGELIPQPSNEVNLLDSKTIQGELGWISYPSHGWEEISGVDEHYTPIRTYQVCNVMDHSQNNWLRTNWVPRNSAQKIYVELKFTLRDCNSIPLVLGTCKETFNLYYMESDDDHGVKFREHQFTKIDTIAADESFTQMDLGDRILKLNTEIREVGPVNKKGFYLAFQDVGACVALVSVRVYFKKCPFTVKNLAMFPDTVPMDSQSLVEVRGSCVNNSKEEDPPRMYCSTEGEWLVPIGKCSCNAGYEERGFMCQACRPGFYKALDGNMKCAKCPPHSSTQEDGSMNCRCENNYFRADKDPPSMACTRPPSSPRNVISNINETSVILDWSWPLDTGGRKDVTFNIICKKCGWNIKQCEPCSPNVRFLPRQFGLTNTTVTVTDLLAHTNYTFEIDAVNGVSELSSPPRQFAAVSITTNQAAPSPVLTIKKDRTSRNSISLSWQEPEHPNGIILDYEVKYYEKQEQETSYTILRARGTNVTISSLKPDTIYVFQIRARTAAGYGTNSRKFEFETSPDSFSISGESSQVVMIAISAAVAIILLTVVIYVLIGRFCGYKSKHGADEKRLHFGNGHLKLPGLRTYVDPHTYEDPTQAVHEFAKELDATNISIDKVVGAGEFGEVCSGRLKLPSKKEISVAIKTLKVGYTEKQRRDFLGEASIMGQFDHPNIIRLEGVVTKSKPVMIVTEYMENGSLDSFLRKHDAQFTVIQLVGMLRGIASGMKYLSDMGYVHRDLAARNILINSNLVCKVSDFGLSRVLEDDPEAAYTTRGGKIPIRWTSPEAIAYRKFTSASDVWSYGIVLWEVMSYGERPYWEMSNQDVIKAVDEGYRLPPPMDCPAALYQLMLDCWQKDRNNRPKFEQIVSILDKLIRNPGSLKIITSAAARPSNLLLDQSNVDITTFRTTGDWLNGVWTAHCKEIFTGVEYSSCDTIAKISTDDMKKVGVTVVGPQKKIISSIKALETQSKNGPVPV

[2] = biological target: Ephrin type-A receptor 4 (Homo sapiens) (UniProt P54764); conditions: at 1 µM
Chain of Ephrin type-A receptor 4 (Homo sapiens) (P54764 whole entry): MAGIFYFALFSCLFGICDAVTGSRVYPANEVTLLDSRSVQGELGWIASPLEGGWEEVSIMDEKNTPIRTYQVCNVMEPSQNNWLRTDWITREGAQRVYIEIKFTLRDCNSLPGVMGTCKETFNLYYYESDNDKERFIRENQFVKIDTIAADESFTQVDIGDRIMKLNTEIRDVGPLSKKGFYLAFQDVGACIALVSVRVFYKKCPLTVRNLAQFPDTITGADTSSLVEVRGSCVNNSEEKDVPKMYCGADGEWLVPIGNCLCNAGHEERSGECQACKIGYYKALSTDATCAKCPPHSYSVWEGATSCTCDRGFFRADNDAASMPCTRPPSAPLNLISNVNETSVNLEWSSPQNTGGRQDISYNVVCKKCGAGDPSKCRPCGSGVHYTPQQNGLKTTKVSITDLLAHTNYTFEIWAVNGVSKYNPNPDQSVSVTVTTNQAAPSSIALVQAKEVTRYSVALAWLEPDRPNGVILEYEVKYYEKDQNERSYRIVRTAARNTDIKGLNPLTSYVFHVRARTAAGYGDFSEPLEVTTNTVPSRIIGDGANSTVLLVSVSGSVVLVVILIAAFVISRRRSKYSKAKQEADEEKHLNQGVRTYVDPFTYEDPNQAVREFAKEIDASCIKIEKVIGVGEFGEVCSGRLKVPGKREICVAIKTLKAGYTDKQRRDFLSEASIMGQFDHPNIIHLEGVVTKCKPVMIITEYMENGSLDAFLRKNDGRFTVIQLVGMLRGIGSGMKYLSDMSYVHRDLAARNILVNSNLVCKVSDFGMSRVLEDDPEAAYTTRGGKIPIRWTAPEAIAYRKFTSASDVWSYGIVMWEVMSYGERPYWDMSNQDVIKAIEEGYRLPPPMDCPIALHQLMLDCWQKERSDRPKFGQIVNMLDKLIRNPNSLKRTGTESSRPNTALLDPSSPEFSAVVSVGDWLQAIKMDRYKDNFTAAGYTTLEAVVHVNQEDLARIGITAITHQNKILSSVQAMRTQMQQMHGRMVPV

[3] = biological target: Ephrin type-A receptor 4 (Homo sapiens) (UniProt P54764); conditions: at 10 µM
[4] = biological target: Ephrin type-A receptor 5 (Homo sapiens) (UniProt P54756); conditions: at 1 µM
Chain of Ephrin type-A receptor 5 (Homo sapiens) (P54756 whole entry): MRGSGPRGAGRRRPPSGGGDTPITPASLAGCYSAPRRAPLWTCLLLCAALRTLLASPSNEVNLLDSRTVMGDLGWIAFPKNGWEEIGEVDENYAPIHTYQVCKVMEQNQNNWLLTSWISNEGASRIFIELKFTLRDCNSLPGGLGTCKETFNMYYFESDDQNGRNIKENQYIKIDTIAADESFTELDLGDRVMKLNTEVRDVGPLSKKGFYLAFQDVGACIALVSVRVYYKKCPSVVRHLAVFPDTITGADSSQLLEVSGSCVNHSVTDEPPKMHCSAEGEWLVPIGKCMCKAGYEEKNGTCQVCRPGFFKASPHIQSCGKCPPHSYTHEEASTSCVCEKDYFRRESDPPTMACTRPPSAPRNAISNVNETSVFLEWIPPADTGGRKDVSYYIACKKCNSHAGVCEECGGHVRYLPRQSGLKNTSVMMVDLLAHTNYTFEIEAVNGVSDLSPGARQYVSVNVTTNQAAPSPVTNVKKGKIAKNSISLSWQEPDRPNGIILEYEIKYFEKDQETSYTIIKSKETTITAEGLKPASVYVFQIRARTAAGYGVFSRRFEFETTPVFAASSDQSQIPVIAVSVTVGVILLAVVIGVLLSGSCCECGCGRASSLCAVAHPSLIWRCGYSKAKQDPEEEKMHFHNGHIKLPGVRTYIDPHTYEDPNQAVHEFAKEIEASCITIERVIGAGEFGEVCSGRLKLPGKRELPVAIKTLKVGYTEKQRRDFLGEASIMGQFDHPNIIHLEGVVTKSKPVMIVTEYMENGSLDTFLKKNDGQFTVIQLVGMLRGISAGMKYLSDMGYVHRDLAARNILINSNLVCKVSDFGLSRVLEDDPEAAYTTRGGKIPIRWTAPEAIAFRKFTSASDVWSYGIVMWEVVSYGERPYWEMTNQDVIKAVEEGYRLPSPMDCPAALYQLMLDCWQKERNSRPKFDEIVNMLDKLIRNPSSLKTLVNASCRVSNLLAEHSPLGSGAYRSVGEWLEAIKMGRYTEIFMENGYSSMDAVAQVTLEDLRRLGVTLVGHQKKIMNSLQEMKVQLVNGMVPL

[5] = biological target: Ephrin type-A receptor 5 (Homo sapiens) (UniProt P54756); conditions: at 10 µM
[6] = biological target: Ephrin type-A receptor 7 (Homo sapiens) (UniProt Q15375); conditions: at 1 µM
Chain of Ephrin type-A receptor 7 (Homo sapiens) (Q15375 28-998 limits assumed): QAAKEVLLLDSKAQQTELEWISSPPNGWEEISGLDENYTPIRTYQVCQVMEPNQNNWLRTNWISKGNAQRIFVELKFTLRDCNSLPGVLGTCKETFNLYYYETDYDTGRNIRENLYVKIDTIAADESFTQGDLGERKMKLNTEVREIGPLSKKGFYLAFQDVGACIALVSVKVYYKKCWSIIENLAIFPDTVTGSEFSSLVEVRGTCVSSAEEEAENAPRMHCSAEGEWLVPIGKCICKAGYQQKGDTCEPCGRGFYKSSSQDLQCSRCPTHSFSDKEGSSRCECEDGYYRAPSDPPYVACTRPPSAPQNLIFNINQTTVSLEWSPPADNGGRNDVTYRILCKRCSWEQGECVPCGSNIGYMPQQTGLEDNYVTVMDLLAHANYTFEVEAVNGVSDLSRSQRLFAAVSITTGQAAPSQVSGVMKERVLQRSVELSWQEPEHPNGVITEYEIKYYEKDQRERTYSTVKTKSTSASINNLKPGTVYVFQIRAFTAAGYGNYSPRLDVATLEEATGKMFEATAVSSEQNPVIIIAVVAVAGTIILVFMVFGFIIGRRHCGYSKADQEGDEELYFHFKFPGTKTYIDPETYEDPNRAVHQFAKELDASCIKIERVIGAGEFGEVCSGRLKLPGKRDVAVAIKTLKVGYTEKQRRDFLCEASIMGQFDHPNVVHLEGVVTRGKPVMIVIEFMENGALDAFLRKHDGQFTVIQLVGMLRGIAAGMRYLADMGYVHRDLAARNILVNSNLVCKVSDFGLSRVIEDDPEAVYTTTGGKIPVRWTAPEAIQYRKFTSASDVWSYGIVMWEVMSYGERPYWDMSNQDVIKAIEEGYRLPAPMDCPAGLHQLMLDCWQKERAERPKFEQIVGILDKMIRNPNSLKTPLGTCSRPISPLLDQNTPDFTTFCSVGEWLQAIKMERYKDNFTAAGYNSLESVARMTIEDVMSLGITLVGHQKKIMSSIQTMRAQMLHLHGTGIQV

[7] = biological target: Ephrin type-A receptor 7 (Homo sapiens) (UniProt Q15375); conditions: at 10 µM
[8] = biological target: T2, Ephrin type-A receptor 8 (Homo sapiens) (UniProt P29322); conditions: at 1 µM
T2 sequence (whole entry): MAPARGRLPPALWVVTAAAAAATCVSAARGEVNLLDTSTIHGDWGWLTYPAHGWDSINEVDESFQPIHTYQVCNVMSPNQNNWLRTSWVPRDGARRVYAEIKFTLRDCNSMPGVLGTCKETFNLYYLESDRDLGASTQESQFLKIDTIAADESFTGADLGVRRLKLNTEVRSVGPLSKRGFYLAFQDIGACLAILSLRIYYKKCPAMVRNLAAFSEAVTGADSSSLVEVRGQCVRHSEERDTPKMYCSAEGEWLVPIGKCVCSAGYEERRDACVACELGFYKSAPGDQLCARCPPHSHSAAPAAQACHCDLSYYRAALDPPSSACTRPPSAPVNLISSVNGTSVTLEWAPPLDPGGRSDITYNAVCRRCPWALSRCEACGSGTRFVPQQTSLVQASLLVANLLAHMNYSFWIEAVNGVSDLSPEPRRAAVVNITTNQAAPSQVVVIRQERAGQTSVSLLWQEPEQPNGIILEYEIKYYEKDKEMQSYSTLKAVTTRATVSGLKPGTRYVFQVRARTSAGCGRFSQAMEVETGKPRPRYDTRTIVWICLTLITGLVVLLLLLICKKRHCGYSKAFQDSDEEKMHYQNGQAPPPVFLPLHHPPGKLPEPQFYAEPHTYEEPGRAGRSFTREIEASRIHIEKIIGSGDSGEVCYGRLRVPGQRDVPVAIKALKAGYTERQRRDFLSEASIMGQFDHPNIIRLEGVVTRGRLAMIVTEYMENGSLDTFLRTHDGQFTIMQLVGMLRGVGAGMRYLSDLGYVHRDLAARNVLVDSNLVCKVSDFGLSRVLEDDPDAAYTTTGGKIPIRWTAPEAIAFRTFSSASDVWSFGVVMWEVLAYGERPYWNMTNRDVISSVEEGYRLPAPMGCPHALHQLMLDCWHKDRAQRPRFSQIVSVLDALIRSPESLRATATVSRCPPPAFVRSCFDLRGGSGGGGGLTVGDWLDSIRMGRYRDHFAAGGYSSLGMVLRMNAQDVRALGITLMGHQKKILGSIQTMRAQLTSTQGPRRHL

[9] = biological target: T2, Ephrin type-A receptor 8 (Homo sapiens); conditions: at 10 µM
[10] = biological target: T3, Ephrin type-B receptor 1 (Homo sapiens) (UniProt P54762); conditions: at 1 µM
T3 sequence (whole entry): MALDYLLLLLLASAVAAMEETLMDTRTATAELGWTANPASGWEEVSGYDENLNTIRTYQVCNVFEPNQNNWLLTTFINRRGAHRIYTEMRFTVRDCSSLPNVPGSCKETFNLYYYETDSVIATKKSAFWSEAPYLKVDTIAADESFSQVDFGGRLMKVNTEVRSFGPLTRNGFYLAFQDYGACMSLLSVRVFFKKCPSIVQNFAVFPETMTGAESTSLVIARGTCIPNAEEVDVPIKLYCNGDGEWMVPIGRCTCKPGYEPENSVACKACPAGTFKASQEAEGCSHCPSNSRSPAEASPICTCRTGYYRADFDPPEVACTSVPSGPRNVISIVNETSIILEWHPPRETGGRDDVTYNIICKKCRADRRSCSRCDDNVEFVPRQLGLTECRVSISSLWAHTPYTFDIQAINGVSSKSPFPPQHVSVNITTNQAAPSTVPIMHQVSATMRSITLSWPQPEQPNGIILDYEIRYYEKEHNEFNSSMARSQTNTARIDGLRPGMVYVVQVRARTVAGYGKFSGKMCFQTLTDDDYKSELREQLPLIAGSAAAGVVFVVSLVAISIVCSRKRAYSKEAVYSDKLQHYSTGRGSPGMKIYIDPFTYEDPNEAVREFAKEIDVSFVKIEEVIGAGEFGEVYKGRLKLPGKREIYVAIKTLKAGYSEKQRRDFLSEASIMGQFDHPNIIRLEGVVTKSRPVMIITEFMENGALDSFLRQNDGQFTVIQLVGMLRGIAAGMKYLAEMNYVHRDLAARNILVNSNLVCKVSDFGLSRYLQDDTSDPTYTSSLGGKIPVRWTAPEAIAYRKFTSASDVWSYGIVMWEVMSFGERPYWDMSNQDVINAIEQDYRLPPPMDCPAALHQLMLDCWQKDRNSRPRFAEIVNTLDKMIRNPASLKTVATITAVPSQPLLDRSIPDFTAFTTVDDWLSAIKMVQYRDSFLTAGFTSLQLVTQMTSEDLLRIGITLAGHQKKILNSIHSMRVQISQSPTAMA

[11] = biological target: T3, Ephrin type-B receptor 1 (Homo sapiens); conditions: at 10 µM
[12] = biological target: T4, Ephrin type-B receptor 2 (Homo sapiens) (UniProt P29323); conditions: at 1 µM
T4 sequence (whole entry): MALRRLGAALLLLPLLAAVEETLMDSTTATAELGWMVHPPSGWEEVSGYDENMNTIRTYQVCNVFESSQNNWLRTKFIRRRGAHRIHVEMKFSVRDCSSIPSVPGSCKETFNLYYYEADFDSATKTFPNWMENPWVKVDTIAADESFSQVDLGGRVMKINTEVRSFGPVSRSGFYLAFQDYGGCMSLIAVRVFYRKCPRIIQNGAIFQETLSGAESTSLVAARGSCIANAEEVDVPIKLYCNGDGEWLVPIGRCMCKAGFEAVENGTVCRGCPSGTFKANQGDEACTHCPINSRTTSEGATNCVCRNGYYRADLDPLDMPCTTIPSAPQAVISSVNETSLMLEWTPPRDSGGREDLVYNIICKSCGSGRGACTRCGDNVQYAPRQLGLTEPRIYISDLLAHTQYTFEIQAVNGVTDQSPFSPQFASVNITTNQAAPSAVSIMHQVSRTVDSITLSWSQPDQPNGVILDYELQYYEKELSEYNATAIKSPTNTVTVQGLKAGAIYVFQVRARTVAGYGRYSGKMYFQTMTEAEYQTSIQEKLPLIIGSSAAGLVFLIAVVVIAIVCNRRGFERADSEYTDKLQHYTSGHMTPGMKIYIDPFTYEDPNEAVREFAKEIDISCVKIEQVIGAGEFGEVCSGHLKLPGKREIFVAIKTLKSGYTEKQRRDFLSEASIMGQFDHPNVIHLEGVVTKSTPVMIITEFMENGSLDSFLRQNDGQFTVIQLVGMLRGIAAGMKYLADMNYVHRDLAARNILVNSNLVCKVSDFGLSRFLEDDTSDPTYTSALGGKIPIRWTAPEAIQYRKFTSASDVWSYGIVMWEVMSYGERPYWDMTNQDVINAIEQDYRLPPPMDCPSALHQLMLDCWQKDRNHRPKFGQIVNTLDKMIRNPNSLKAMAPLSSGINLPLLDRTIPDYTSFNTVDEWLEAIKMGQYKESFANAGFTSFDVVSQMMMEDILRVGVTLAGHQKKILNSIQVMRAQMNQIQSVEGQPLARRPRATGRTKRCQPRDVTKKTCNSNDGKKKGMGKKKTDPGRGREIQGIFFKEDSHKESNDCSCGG

[13] = biological target: T4, Ephrin type-B receptor 2 (Homo sapiens); conditions: at 10 µM
[14] = biological target: Receptor tyrosine-protein kinase erbB-4 (Homo sapiens) (UniProt Q15303); conditions: at 10 µM
Chain of Receptor tyrosine-protein kinase erbB-4 (Homo sapiens) (Q15303 whole entry): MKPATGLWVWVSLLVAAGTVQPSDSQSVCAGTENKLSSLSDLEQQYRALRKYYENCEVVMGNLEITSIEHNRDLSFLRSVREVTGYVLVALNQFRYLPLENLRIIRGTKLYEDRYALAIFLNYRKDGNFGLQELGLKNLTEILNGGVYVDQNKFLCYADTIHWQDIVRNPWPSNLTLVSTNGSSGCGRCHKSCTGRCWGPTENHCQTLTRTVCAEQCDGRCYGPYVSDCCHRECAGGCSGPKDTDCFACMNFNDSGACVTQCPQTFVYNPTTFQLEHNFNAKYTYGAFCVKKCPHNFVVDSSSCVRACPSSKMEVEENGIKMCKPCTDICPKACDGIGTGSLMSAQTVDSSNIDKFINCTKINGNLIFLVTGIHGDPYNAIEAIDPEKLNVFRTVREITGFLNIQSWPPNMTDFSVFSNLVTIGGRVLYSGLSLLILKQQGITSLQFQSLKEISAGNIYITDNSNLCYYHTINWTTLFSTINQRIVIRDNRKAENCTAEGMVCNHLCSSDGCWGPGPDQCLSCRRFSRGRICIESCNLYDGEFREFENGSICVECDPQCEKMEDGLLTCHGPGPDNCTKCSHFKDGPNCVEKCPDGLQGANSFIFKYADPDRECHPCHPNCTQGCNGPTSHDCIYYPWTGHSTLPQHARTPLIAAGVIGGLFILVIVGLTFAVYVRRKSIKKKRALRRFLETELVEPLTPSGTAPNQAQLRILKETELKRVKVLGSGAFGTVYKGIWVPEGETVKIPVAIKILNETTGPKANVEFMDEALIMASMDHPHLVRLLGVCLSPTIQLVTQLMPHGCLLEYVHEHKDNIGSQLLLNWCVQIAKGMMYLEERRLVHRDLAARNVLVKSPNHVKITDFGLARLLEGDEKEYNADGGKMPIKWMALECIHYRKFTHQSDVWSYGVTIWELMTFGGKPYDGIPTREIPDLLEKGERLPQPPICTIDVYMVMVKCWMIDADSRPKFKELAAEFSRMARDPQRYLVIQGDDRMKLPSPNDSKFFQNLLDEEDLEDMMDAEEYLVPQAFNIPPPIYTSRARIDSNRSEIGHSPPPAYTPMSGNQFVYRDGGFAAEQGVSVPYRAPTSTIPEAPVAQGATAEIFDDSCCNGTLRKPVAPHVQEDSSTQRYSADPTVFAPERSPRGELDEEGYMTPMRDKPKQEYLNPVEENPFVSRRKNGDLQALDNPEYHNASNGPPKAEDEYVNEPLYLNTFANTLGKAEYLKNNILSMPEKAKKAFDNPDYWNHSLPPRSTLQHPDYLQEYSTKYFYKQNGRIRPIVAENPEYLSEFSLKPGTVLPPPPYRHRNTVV

[15] = biological target: Focal adhesion kinase 1 (Homo sapiens) (UniProt Q05397); conditions: at 1 µM
[16] = biological target: T5, Ephrin type-B receptor 3 (Homo sapiens) (UniProt P54753); conditions: at 1 µM
T5 sequence (whole entry): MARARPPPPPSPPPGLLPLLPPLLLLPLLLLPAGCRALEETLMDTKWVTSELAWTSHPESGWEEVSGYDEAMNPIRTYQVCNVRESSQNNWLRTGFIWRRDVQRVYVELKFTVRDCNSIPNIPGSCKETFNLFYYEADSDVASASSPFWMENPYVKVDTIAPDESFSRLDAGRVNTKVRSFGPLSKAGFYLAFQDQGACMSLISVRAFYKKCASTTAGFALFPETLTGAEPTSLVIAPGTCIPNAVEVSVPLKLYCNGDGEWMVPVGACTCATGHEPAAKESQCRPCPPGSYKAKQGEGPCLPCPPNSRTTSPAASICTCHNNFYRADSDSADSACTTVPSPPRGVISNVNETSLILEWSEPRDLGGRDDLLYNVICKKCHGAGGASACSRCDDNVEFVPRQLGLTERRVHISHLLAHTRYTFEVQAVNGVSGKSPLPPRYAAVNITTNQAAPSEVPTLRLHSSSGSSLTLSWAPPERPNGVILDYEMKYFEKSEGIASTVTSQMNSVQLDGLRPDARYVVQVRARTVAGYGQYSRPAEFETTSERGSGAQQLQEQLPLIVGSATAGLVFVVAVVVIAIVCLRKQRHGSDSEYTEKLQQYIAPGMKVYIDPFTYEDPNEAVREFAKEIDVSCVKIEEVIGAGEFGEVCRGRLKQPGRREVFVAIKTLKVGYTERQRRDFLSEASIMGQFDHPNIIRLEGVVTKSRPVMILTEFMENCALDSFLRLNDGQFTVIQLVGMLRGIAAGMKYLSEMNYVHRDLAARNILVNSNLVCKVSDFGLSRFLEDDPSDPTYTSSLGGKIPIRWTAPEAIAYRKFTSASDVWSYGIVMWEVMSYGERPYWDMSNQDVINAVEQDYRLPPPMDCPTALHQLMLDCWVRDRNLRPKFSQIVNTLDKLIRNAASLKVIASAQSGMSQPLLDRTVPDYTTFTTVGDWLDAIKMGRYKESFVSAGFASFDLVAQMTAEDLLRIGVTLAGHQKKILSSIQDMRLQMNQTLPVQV

[17] = biological target: T5, Ephrin type-B receptor 3 (Homo sapiens); conditions: at 10 µM
[18] = biological target: Receptor tyrosine-protein kinase erbB-4 (Homo sapiens) (UniProt Q15303); conditions: at 1 µM

Compound	residual activity [1] [%]	residual activity [2] [%]	residual activity [3] [%]	residual activity [4] [%]	residual activity [5] [%]	residual activity [6] [%]	residual activity [7] [%]	residual activity [8] [%]	residual activity [9] [%]	residual activity [10] [%]	residual activity [11] [%]	residual activity [12] [%]	residual activity [13] [%]	residual activity [14] [%]	residual activity [15] [%]	residual activity [16]	residual activity [17] [%]	residual activity [18] [%]
COc1cc2nccc(Oc3ccc(NC(=O)Nc4cc(C)on4)c(Cl)c3)c2cc1OC	0	26	3	2	7	6	1	1	1	1	-1	-2	-1	75	96	–	–	–
COc1ccc2c(c1)c(C1=C(c3c[nH]c4ccccc34)C(=O)NC1=O)cn2CCCN(C)C	60	115	73	–	–	–	44	100	96	80	53	109	–	53	–	111% (inactive)	124	75
